12 compounds from PubChem BioAssay (NCATS) can be followed below.

Structures are written as SMILES. The source made the active and inactive calls. The call rests on the fitted dose curve; in most records, active means well fitted activation curve with a large enough effect; inconclusive means small, poorly fitted or top-dose-only effect; inactive means no such curve, though single readings can be large or run the other way.

The target in this assay is Cytochrome P450 3A4 (Homo sapiens) (UniProt P08684). Nature of the assay: qHTS Assay for Activators of Cytochrome P450 3A4 (AID 885). Further: nearly all actives have a fitted effect of over 65% in size. As to conditions: recombinant CYP3A4, Luciferin-PPXE luminescence, 60 min; series mostly up to 57.1 µM; activity change, positive = activation: at the top concentration. In a few lines: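 20nM CYP3A4 + 25uM Luciferin-PPXE (=KM), 200mM KPO4; cpd 10 min RT; NADPH regen, 60 min RT; stop w/ detection buffer, 20 min; luminescence. Normalized to 57 uM ketoconazole.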
Sequence of Cytochrome P450 3A4 (Homo sapiens) (P08684 whole entry, looked up): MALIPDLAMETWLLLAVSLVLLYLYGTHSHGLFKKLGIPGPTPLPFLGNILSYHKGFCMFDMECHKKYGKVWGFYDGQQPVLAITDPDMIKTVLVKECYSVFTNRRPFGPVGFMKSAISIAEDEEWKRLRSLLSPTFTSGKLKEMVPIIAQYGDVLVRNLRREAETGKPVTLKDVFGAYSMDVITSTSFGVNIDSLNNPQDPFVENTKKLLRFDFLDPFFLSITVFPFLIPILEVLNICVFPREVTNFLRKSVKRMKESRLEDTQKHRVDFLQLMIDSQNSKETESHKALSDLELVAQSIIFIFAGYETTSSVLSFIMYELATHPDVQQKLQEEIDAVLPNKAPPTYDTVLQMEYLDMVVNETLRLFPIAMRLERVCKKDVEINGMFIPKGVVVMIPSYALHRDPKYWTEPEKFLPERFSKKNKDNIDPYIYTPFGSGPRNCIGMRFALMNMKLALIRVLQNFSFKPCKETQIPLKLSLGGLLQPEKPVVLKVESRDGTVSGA
For the compound `COC(=O)c1ccc(C23CC4(C2)[C@H](CN(C)[C@@H]4c2ccccc2)C3c2ccccc2)cc1` (some centres not stated), the “activity change, positive = activation” value is -59.7% (inactive).

Regarding `COC(=O)[C@@H]1C[C@@H]2CC[C@@H](O)C[C@@H]2N1Cc1ccc(C)s1`, the “activity change, positive = activation” value is -55.4% (inactive). With `C/C(CCN1CCCc2nc(C)c(C)cc21)=N\O[C@@H](C)c1cc(-c2c(C)cc(C)cc2C)no1`, the activity change, positive = activation was -56.9% [at 11.4 µM] (inactive).

As for `CO[C@@H]1/C=C\CC(=O)N[C@@H](C)C(=O)OC[C@@H](OC)[C@H](C)CCCC(=O)OC[C@H]1C`, the activity change, positive = activation was -57.1% [at 11.4 µM] (inactive). Then `Nc1cc(=O)[nH]c(=O)n1CC1CC1`, with -43.3% (inactive); and `CC(C)NC(=O)[C@H]1C[C@@H]1[C@H](NC(=O)OCc1ccccc1)c1ccccc1`, with -52.1% (inactive); and `CC(C)=NO[C@@H](C)c1cc(-c2c(C)cc(C)cc2C)no1`, with -45% [at 11.4 µM] (inactive). Then `Cc1c(O)c(O)cc2c1oc1c3ccccc3oc(=O)c21`, with -53.9% (inactive); and `CO[C@H]1COC(=O)[C@@H](Cc2ccccc2)NC(=O)[C@@H](C)COC(=O)C/C=C\[C@@H]1C`, with -36.9% [at 11.4 µM] (inactive); and `FC(F)(F)c1ccc(CN2C[C@@H]3C(c4ccc(C(F)(F)F)cc4)C4(c5cccnc5)CC3(C4)[C@H]2c2ccccc2)cc1` (some centres not stated), with -52.7% (inactive). Next, `Cn1c(N)c(C(=O)COC(=O)c2cc(C3CC3)nc3ccccc23)c(=O)n(Cc2ccccc2)c1=O`: -53% (inactive).

On to `C/C(CCN1CCCc2nc(C)c(C)cc21)=N\OC[C@@H](C)[C@H](OCc1ccccc1)C(C)C`, for which the activity change, positive = activation is -46.3% [at 11.4 µM] (inactive).
